Experimental data from PubChem BioAssay (NCATS).
Inconclusive results are not listed. Active and inactive are the calls of the source. Calls follow the shape of the dose curve; as a rule, active = well fitted inhibition curve with a large enough effect; inconclusive = small, poorly fitted or top-dose-only effect; inactive = flat fitted curve, though single readings scatter.

Tests used:
Assay in all cases: qHTS profiling for inhibitors of Plasmodium falciparum proliferation (AID 504749); also: nearly all actives have a fitted effect of over 60% in size
Settings in all cases: P. falciparum in erythrocytes, SYBR Green DNA, 72 h; series mostly up to 12.8 µM
CP250 = tested on: CP250
Outline: (§1)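 P. falciparum-infected erythrocytes (0.3% parasitemia, 2.5% hematocrit) incubated with compound 72 h at 37 C, 5% CO2. Parasite DNA detected by SYBR Green after lysis, overnight at room temperature; normalised to 0.29 uM artemisinin and DMSO.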

CP252 = tested on: CP252
Outline: as §1

CP256 = tested on: CP256
Outline: as §1

CP260 = tested on: CP260
Outline: as §1

CP262 = tested on: CP262
Outline: as §1

CP265 = tested on: CP265
Outline: as §1

CP266 = tested on: CP266
Outline: as §1

CP268 = tested on: CP268
Outline: as §1

CP269 = tested on: CP269
Outline: as §1

CP286 = tested on: CP286
Outline: as §1

CP291 = tested on: CP291
Outline: as §1

CP297 = tested on: CP297
Outline: as §1

CP305 = tested on: CP305
Outline: as §1

CP315 = tested on: CP315
Outline: as §1

CP325 = tested on: CP325
Outline: as §1

CP329 = tested on: CP329
Outline: as §1

CP335 = tested on: CP335
Outline: as §1

DFO2036 = tested on: DFO2036
Outline: as §1

DIV14 = tested on: DIV14
Outline: as §1

DIV17 = tested on: DIV17
Outline: as §1

DIV30 = tested on: DIV30
Outline: as §1

Dd2 = tested on: Dd2
Outline: as §1

ECU = tested on: ECU
Outline: as §1

FAB9 = tested on: FAB9
Outline: as §1

GB4 = tested on: GB4
Outline: as §1

HB3 = tested on: HB3
Outline: as §1

ICS = tested on: ICS
Outline: as §1

JCK = tested on: JCK
Outline: as §1

N140 = tested on: N140
Outline: as §1

P93_24 = tested on: P93_24
Outline: as §1

P94_40 = tested on: P94_40
Outline: as §1

PAD = tested on: PAD
Outline: as §1

PC15 = tested on: PC15
Outline: as §1

PC26 = tested on: PC26
Outline: as §1

PC49 = tested on: PC49
Outline: as §1

SC27B = tested on: SC27B
Outline: as §1

TAB109 = tested on: TAB109
Outline: as §1

TAB113 = tested on: TAB113
Outline: as §1

TAB165 = tested on: TAB165
Outline: as §1

W2 = tested on: W2
Outline: as §1

Measured: Potency

O=C(O)[C@@H]1CCCN1
inactive: all assays above
